Assay outcomes: PubChem BioAssay, National Center for Advancing Translational Sciences (NCATS)
The list is not random: actives were taken first. Their share in the collection is about 12%.
BAZ2B block: qHTS Assay for Inhibitors of BAZ2B; Bromodomain adjacent to zinc finger domain protein 2B (Homo sapiens), Q9UIF8; AlphaScreen BAZ2B-H3K14Ac peptide displacement; Potency, µM (series often up to 114 µM), for the others: at the highest dose activity change, negative = inhibition, actives largely listed as inhibitors; hit rate 4.4% among 360,000; AID 504333, 2011; further: on the % scale 0 is the no-effect control and ±100 the full control effect; nearly all actives have a fitted effect of over 60% in size
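BAZ2B (50 nM) with biotin-H3(5-23)K14Ac peptide (50 nM) in PBS pH 7.4, 0.01% Tween-20, preformed 30 min, then compound 30 min at room temperature; top concentration 110uM. AlphaScreen streptavidin donor/nickel chelate acceptor beads (10 ug/mL final), 20 min dark, signal read.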
G9a block: qHTS Assay for Inhibitors of Histone Lysine Methyltransferase G9a | hit rate 8.8% among 350,000 | Histone-lysine N-methyltransferase EHMT2 (Homo sapiens), Q96KQ7 | Potency, µM (series often up to 102 µM), for inactives: at the highest dose activity, negative = inhibition, hits mostly inhibitors | G9a H3K9 monomethylation, AlphaScreen, 2 h | AID 504332, 2011; further: on the % scale 0 is the no-effect control and ±100 the full control effect; nearly all actives have a fitted effect of over 75% in size
Target sequence (Q96KQ7 913-1193 limits assumed): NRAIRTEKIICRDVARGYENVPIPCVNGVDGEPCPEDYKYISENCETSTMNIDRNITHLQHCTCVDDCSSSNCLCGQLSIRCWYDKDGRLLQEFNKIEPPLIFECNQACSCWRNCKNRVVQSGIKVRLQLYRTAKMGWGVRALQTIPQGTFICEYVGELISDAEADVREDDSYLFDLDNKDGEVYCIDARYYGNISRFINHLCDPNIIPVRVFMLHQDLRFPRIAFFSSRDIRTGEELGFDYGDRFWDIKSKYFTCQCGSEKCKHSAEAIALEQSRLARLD
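G9a (20 nM) preincubated 15 min RT with compounds, then 500 nM biotinylated H3K9 peptide and 20 uM SAM added; 2 h RT reaction. Monomethyl-H3K9 product detected by AlphaScreen with anti-H3K9me1 antibody, streptavidin donor and anti-rabbit IgG acceptor beads.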
Sfp PPTase inh: qHTS Assay for Inhibitors of Bacillus subtilis Sfp phosphopantetheinyl transferase (PPTase). 4'-phosphopantetheinyl transferase ffp (Bacillus subtilis), Q9F4F7. Biochemical Sfp PPTase activity, qHTS. Potency, µM, inactives show largest response in the series, negative = inhibition, usual class: inhibitors. hit rate 3.5% among 310,000. AID 1490, 2009;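 further: the enzyme is Sfp with the accession as filed and its product quenches rhodamine fluorescence; 0% = enzyme reaction without inhibitor and -100% = no enzyme wells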
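After 15 min at room temperature with compound, 15 nM Sfp received 5 uM rhodamine-CoA plus 12.5 uM BHQ-2-ybbR (50 mM Hepes pH 7.6, 10 mM MgCl2). Rate came from the fluorescence difference over 30 min, ex 525/em 598 nm.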
PLK1 PBD block: qHTS for Inhibitors of PLK1-PDB (polo-like kinase 1 - polo-box domain): Primary Screen; Potency, µM, for the others: max response, negative = inhibition, hits mostly inhibitors; AID 720504, 2013; Plk1 PBD binding of FITC phosphopeptide, fluorescence polarization; hit rate 2.8% among 360,000; further: series mostly up to about 57 µM; on the % scale 0 is the no-effect control and ±100 the full control effect; nearly all actives have a fitted effect of over 65% in size
JMJD2A Tudor inh: qHTS Assay for Inhibitors of JMJD2A-Tudor Domain. AID 504339, 2011. AlphaScreen JMJD2A-Tudor / H3K4me3 peptide binding. Lysine-specific demethylase 4A (Homo sapiens), O75164. hit rate 4.4% among 390,000. Potency, µM (top dose mostly 114 µM), for inactives: at the highest dose activity change, negative = inhibition, actives largely listed as inhibitors; further: on the % scale 0 is the no-effect control and ±100 the full control effect; nearly all actives have a fitted effect of over 50% in size
HP1b binding inh: HTS for Inhibitors of HP1-beta Chromodomain Interactions with Methylated Histone Tails. AlphaScreen HP1-beta / biotin-H3K9me3 peptide binding. Potency, µM (highest dose often 114 µM), without a hit: top-dose activity change, negative = inhibition, hits mostly inhibitors. hit rate 0.56% among 390,000. AID 540317, 2011; further: nearly all actives have a fitted effect of over 70% in size
Target sequence (P83916 whole entry, looked up): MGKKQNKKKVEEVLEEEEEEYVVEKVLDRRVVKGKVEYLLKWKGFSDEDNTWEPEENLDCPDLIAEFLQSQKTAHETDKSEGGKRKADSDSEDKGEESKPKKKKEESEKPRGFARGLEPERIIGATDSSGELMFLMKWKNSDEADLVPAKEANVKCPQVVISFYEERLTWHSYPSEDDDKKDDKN
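HP1-beta protein (50 nM final) preincubated 30 min at room temperature with biotinylated H3(1-18)K9me3 peptide (50 nM) in PBS pH 7.4, 0.01% Tween-20, then compound added for 30 min. AlphaScreen streptavidin donor/nickel chelate acceptor beads (10 ug/mL final), 30 min dark, luminescence read.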
Numbers without * were called inactive; ? = inconclusive; . = no result given; ! = a repeat was not active; [ ] = another dose, or the depositor's remark. The call rests on the fitted dose curve; in most records, active means well fitted curve in the direction sought with a large enough effect; inconclusive means small, poorly fitted or top-dose-only effect, or another doubt; inactive means no such curve, though single readings can be large; an effect the other way counts as inactive or inconclusive. Potency means the concentration at half of the fitted maximal effect.

SMILES | BAZ2B block | G9a block | Sfp PPTase inh | PLK1 PBD block | JMJD2A Tudor inh | HP1b binding inh
CC(=O)c1ccc(N2CCN(C(=O)C3CCN(S(=O)(=O)c4cn(C)cn4)CC3)CC2)cc1 | -11% | -2%[12.7 µM] | . | . | 2% | 26%
CC(=O)c1cccc(Nc2nc(-c3cccc(C)c3)nc3ccccc23)c1 | -7% | 7.1µM* | . | . | -26% | 0%
CC(C)C(CCNCc1ccccn1)c1ccc(Cl)cc1 (centres undefined) | 50µM* | ? | -14% | ? | 20µM* | 11%
C/C(=N\Nc1ccccc1C(=O)O)c1ccncc1 | -15% | ? | 2% | -9% | -7% | 38%
CC(=O)c1ccc(S(=O)(=O)Nc2cccc(-c3ccc(N4CCCCCC4)nn3)c2)cc1 | -4% | -19%[59 µM] | . | . | -27% | 8%[57 µM]
CCOC(=O)C1CCCN(Cc2cccc(Oc3ccccc3)c2)C1 (centres undefined) | ? | 79µM* | -15% | -3% | 3.2µM* | ?
CCOc1ccc(NC(=O)CSC2=Nc3ccccc3C3=NC(CC(=O)NCc4ccc5c(c4)OCO5)C(=O)N23)cc1 (centres undefined) | -21% | -6%[59 µM] | . | . | -22% | 16%
O=C(COCc1cc(-c2cccs2)on1)NCc1ccc(F)cc1 | 0% | 7%[59 µM] | . | . | 0% | 21%
C=CCn1c(SCc2ccccc2F)nc2cc(C(=O)O)ccc2c1=O | ? | -43% | ? | -8% | -3% | 16%
N#CCCS(=O)(=O)c1ccccc1 | . | . | -5% | . | . | .
O=C(Nc1cc(Cl)ccc1F)c1ccc(-n2cncn2)c([N+](=O)[O-])c1 | -6% | 56µM* | . | -8% | -27% | 8%
CCOC(=O)c1cccc(NC(=O)c2ccc3c(c2)nnn3C2CCCC2)c1 | 0% | -1%[59 µM] | . | . | -21% | 15%
COC(=O)C1=NN(C(=O)c2ccc(Cl)cc2)C(O)(c2ccccc2)C1 (centres undefined) | 6% | -44%[59 µM] | 3% | -11% | -35% | 1%
C/C(=N\NC(=O)c1ccc(OC2OCCOC2Oc2ccc(C(=O)N/N=C(\C)c3ccncc3)cc2)cc1)c1ccncc1 (centres undefined) | -16% | 13µM* | -26% | 3% | -33% | -24%
CN(CC(=O)Nc1ccc(N2CCOCC2)cc1)C(=O)c1cn(-c2ccccc2)nc1-c1ccccc1 | -12% | ? | . | -1% | 2% | 14%
FC(F)(F)c1cc(-c2ccc(Cl)cc2)nc(NCc2cccnc2)n1 | 12% | 34%[12.7 µM] | 79µM* | -4% | 7% | 40%
c1coc(CNc2ncnc3c2[nH]c2ccccc23)c1 | . | . | . | . | ? | -3%
O=C(NCCOc1cccc(Cl)c1Cl)c1cc(-n2cnnc2)ccc1Cl | 12% | 20%[2.33 µM] | 12% | -8% | -17% | 29%
COc1ccccc1C(=O)NNC(=S)NC(=O)c1sc2ccccc2c1Cl | 10% | 14%[59 µM] | 13% | ? | -32% | -24%
CN(C)c1ccc(NC(=O)C[n+]2ccccc2)cc1 | -26% | 50µM* | 6% | -8% | ? | -5%
O=C(NC1CCCC1)c1ccc(CSc2nc3ccncc3n2Cc2ccc(F)cc2)cc1 | -4% | 45µM*! | 1% | -3% | -24% | 20%
Cc1ccc(-n2c(-c3ccccc3)n[nH]c2=S)c(C)c1 | -5% | 1.8µM* | -17% | -8% | ? | 41%
NN/C(=C\[N+](=O)[O-])Nc1ccccc1 | 56µM* | 20µM* | -14% | 0% | -31% | 14%
CCN1CCN(c2ncnc3c2sc(=S)n3-c2ccccc2)CC1 | 3% | 50µM* | 16% | -18% | -20% | 34%
O=C(NC(=S)N1CCCCC1)c1csc([N+](=O)[O-])c1 | -32% | 25µM* | -3% | ? | -13% | -21%
NC1=NC(=O)/C(=C/c2ccc(-c3ccc(S(N)(=O)=O)cc3)o2)S1 | -35% | ? | ? | 5% | ? | 106%
